Screens as filed in PubChem.
Hits are enriched below; roughly 19% of the tested compounds scored in any of these assays.
MCF10A rerep – A quantitative high throughput screen for small molecules that induce DNA re-replication in MCF 10a normal breast cells; Potency, µM (highest dose often 46.1 µM), inactives show top-dose activity, positive = re-replication, hits mostly activators; MCF 10A DNA re-replication, Hoechst nuclear intensity, 48 h; hit rate 2.9% among 350,000; further: potency means the concentration at half of the fitted maximal effect; % of control where 0% means no effect; nearly all actives have a fitted effect of over 50% in size
IL1B secr inh – qHTS for Inhibitors of Inflammasome Signaling: IL-1-beta AlphaLISA Primary Screen; THP-1 LPS/ATP IL-1B secretion, AlphaLISA, 16 h; stronger effect = lower value; activity change, % at 57.5 µM; AID 743279, 2014; hit rate 4.7% among 360,000; in the data active means activity change below about -50%; inconclusive means mostly about -30% to -49%; further: on the % scale 0 is the no-effect control and ±100 the full control effect
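Secreted IL-1B measured by AlphaLISA bead assay after 16 h compound exposure of THP-1 cells; compounds (final up to 57.5 uM) added 1 h before LPS (250 ng/mL) and ATP (1.25 mM) stimulation; lower signal means less secretion.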
DT40 TDP1 CPT – qHTS for Inhibitors of human tyrosyl-DNA phosphodiesterase 1 (TDP1): qHTS in cells in presence of CPT; chicken DT40 Tdp1-/-;hTDP1 cells + 20 nM CPT, ATP luminescence, 48 h; Potency, µM (series often up to 46.2 µM), for inactives: at the top dose activity change, negative = growth inhibition, hits mostly inhibitors; hit rate 12% among 420,000; AID 686979, 2013; further: potency means the concentration at half of the fitted maximal effect; on the % scale 0 is the no-effect control and ±100 the full control effect; nearly all actives have a fitted effect of over 55% in size
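Cell growth measured by CellTiter-Glo luminescence after a minimum 48 h, 37 C compound exposure with 20 nM CPT in Tdp1-knockout DT40 cells stably expressing hTDP1, seeded 400/well; qHTS titration format.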
Chronic BCR inh – qHTS Assay to Find Inhibitors of Chronic Active B-Cell Receptor Signaling. Potency, µM (titrated, usually from 46.1 µM), for inactives: top-dose activity change, negative = inhibition, hits mostly inhibitors. hit rate 0.05% among 340,000. ABC-DLBCL IkBa-CBG/CBR reporter, luminescence ratio, 4 h; active means well fitted inhibition curve with a large enough effect in the signal ratio, with a control signal flat, not every such curve was filed as active; inconclusive means small, poorly fitted or top-dose-only effect, or effect the other way, or a change in a side signal; the % refers to the signal ratio;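 further: potency means the concentration at half of the fitted maximal effect; plate controls were basal doxycycline-induced cells for no effect and cells given 10 µM MG132 for full effect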
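Compounds up to 46 uM were incubated four hours with TMD8 cells whose green CBG68 luciferase is fused to IkappaBalpha; red CBR luminescence normalised the signal, and concentration-effect curves were fitted to fusion, red and ratio data.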
DT40 TDP1 no CPT – qHTS for Inhibitors of human tyrosyl-DNA phosphodiesterase 1 (TDP1): qHTS in cells in absence of CPT. DT40 Tdp1-/- hTDP1 cells, no CPT, ATP luminescence, 48 h. Potency, µM (top dose mostly 46.2 µM), inactives show at the highest dose activity change, negative = growth inhibition, usual class: inhibitors. hit rate 15% among 420,000. AID 686978, 2013; further: potency means the concentration at half of the fitted maximal effect; on the % scale 0 is the no-effect control and ±100 the full control effect; nearly all actives have a fitted effect of over 55% in size
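Compound effects on proliferation are scored in DT40 Tdp1-/-;hTDP1 cells in the absence of CPT. ATP levels (CellTiter-Glo luminescence) are recorded after a ≥48 hr, 37 °C incubation.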
SW480 rerep – A quantitative high throughput screen for small molecules that induce DNA re-replication in SW480 colon adenocarcinoma cells; Potency, µM (top dose mostly 46.1 µM), for the others: top-dose re-replication activation, actives largely listed as activators; AID 624297, 2012; SW480 DNA re-replication, Hoechst DNA content imaging, 48 h; hit rate 1.8% among 340,000; further: potency means the concentration at half of the fitted maximal effect; % of control where 0% means no effect; nearly all actives have a fitted effect of over 55% in size
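Cells (250 per well) received 23 nL compound or DMSO by pin tool and were kept 48 hr at 37 C, 5% CO2. Nuclei were then stained with Hoechst for 40 min and scanned for DNA content.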
Starred values were filed as active, the others as inactive; u = inconclusive; x = not tested or not shown; ! = not confirmed by another sample; [ ] = another dose, or the depositor's remark. Unless noted, the call rests on the fitted dose curve; in most records, active means well fitted curve in the direction sought with a large enough effect; inconclusive means small, poorly fitted or top-dose-only effect, or another doubt; inactive means no such curve, though single readings can be large; an effect the other way counts as inactive or inconclusive.

SMILES	MCF10A rerep	IL1B secr inh	DT40 TDP1 CPT	Chronic BCR inh	DT40 TDP1 no CPT	SW480 rerep
COc1ccc(Cl)cc1CN1C(=O)C(Cc2ccccc2)ON=C1C (centres undefined)	x	-18.7	u	x	-19.6%	x
Cn1cc(-c2coc3c(C(=O)NCc4cccc(Cl)c4)cccc23)cn1	x	-67.6*	u	x	5.8µM*	x
CC1=C(c2ccc(C)cc2)S(=O)(=O)N(Cc2ccc(C(=O)Nc3ccc(F)cc3C)cc2)C1=O	x	x	5.8µM*	x	5.17µM*	x
Oc1ccc(C=NNC(=S)Nc2cccnc2)nc1	u	64.2	16.4µM*	x	20.6µM*	13µM*
Cc1c(C(C)C)c(=O)n(-c2ccc(S(=O)(=O)NC3CC3)cc2)n1C	-9.4%	25.7	-5.3%	4.2%	10.3µM*	-2.6%
CCOc1cc(/C=N\Nc2ccc([N+](=O)[O-])cc2)ccc1OCC(=O)Nc1ccc(C)c(C)c1	16.4µM*	86.9	23.1µM*	4.6%	14.6µM*	u
CC(C)(C)c1ccc(/C=C2\SC(=O)N(CCNC(=O)c3cccc(S(=O)(=O)N4CCOCC4)c3)C2=O)cc1	26.6%	-15.4	8.2µM*	-2.2%	23.1µM*	6.9%
Cc1ccc(C)c(S(=O)(=O)N2CCN(C(=O)c3sccc3C)CC2)c1	4.7%	u	-21.4%	-8.6%	u	-2.4%
CC(C)[C@H](NC(=O)N1CC(=O)Nc2ccccc21)C(=O)N[C@H](Cc1ccccc1)C(=O)O	-1.7%	9.1	1.1%	-3.5%	-6.2%	6.7%
CCCc1ccc(OCC(=O)Nc2sc3c(c2C(=O)OC)CCCCC3)cc1	x	x	4.3%	x	u	x
COc1cc2c(cc1OC)CN(C(=O)CSc1nc(N)c(C#N)cc1C#N)CC2	9.8%	21.3	u	10.4%	-13.1%	3.9%
COc1ccc(-c2cc(C(=O)Nc3ccc(O)cc3)c3ccccc3n2)cc1OC	0.4%	-25.4	10.3µM*	-0.5%	1.46µM*	4.0%
COc1ccc(CN(C)CC2CCCN(CCc3ccccc3C)C2)cc1O (centres undefined)	7.1%	-52.4*	-22.5%	-4.2%	u	15.9%
COc1cccc(C(=O)Nc2c(C(=O)Nc3ccc(F)cc3)oc3ccccc23)c1OC	x	x	-11.3%	x	u	x
O=C(Nc1cccs1)Nc1cc(C(F)(F)F)ccc1Cl	x	x	u	x	16.4µM*	x
Cc1nc2ccccc2c(=O)n1NC(=O)C1CC1	-12.4%	0.0	15.7%	0.1%	0.1%	2.9%
C/C(=N\NC(=O)Cc1ccc(Cl)cc1)c1ccccc1O	5.3%	73.8	u	2.0%	0.164µM*	14.6µM*
O=C(c1ccc(-n2cncn2)c2ccoc12)N1CCOCC1	x	13.9	1.1%	x	-9.3%	x
Cc1ccc2cc(CN(CCN(C)C)C(=S)Nc3ccccc3)c(=O)[nH]c2c1C	-0.6%	-85.1*	u	-3.8%	20.6µM*	u
NC(=O)C1CCN(C(=O)c2ccc(NS(=O)(=O)/C=C/c3ccccc3)cc2)CC1	x	10.6	-0.3%	x	-23.2%	x
O=Cc1ccc(/C=C2\C=Cc3ccccc32)cc1	x	x	5.62µM*	x	6.31µM*	x
Cc1ccc(Cl)cc1N1CCN(C(=O)CSc2cc(=O)n(C)c3ccccc23)CC1	x	x	14.6µM*	x	7.31µM*	x
O=C(c1ccc(Cl)c([N+](=O)[O-])c1)N1CCN(Cc2ccc3c(c2)OCO3)CC1	24.5%	-75.6*	-29.5%	0.1%	u	-5.1%
CCCCNc1c(-c2ccc(OC)c(SC(C)CC)c2)nc2ccc(C)cn12 (centres undefined)	u	-99.6*!	18.4µM*	u	18.4µM*	12.8%[9.22 µM]
C=CCN1C(=O)/C(=C\c2ccc(Cl)cc2)N=C1SCC(=O)NC1CCCCC1	-4.5%	7.2	-4.7%	3.7%	-16.2%	-7.9%
SMILES	MCF10A rerep	IL1B secr inh	DT40 TDP1 CPT	Chronic BCR inh	DT40 TDP1 no CPT	SW480 rerep
O=C(NC(=S)NC1CC1)c1cccnc1	3.6%	10.3	-0.7%	0.7%	-0.9%	-6.1%
Cc1cc(Cl)ccc1OCC(=O)NCC(c1cccs1)N1CCOCC1 (centres undefined)	-1.6%	u	u	26.3%	16.4µM*	-99.0%
CCOC(=O)c1[nH]c(C)c(C(=O)Nc2ccc(C)c(F)c2)c1C	11.6µM*	40.4	10µM*	-0.2%	17.8µM*	11.6µM*
COc1ccc(N2CC(NC(=O)/C=C\c3ccc4c(c3)OCO4)CC2=O)cc1 (centres undefined)	x	x	-20.3%	-14.7%	2.4%	x
CCCCn1nc(C(=O)Nc2nc3c(s2)CCCC3)c2ccccc2c1=O	14.1%	0.9	u	u	u	0.1%
CCOC(=O)c1nnc(-c2ccc(C)cc2)nc1Oc1ccc(Cl)cc1Cl	u	-28.0	u	u	16.4µM*	-7.2%
Cc1nnc(N2C(=O)c3oc4ccccc4c(=O)c3C2c2ccc(F)cc2)s1 (centres undefined)	x	x	-1.8%	x	-0.4%	x
O=C(Nc1c(-c2ccc(Cl)cc2)[nH][nH]c1=O)c1ccccn1	x	-26.7	-9.6%	x	-30.0%	x
COc1ccc(-c2coc3c(C(=O)NCC4CC4)cccc23)c(C)c1	x	0.4	6.51µM*	x	25.9µM*	x
CC12CCC(=O)N1C(C(=O)Nc1cc(S(=O)(=O)N3CCCCCC3)ccc1OCC(F)(F)F)CS2 (centres undefined)	16.7%	-5.4	u	1.2%	-22.0%	u
CCN(CCC(=O)Nc1ccc(Br)c(C)c1)Cc1ccccc1	-0.9%	u	u	-2.4%	29.1µM*	1.7%
Cn1c(=O)c(=O)n(C)c2cc(NS(=O)(=O)c3ccc(Br)cc3)c(Cl)cc21	x	x	-26.1%	x	u	x
CC(=O)N(c1ccc(C)cc1)c1nc(C)cc(C)c1C#N	8.7%	6.7	2.9%	u	-8.7%	0.1%
COc1ccc(-c2oc(=O)c3cc(OC)c(OC)cc3c2C(F)(F)F)cc1	33.2%	7.0	-4.4%	0.1%	-18.8%	4.1%[9.22 µM]
COc1cccc(/C=N/NC(=O)CNC(=O)/C=C\c2ccccc2)c1O	-0.1%	37.2	u	-2.0%	2.06µM*	-4.1%
CC(=O)c1ccc(OCc2cc(C(=O)NCCc3ccc(Cl)cc3)no2)cc1	7.5%	0.0	0.8%	0.7%	7.3%	20.1%
